The list is not random: actives were taken first. Their share in the collection is about 21%.
IL-1B inflam inh: inhibitors of inflammasome signaling (IL-1 beta secretion). actives 4.7% (n = 360,000). AID 743279. activity change, % at 57.5 µM. THP-1 LPS/ATP IL-1B secretion, AlphaLISA, 16 h; active compounds read low; in the data active = activity change below about -50%; inconclusive = mostly about -30% to -49%
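THP-1 cells pretreated 1 hr with compounds (up to 57.5 uM final), then stimulated with LPS (250 ng/mL final) plus ATP (1.25 mM final); secreted IL-1B measured by AlphaLISA after 16 hr, decreased signal indicating inhibition.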
DT40 TDP1 no CPT: qHTS for Inhibitors of human tyrosyl-DNA phosphodiesterase 1 (TDP1): qHTS in cells in absence of CPT | DT40 Tdp1-/- hTDP1 cells, no CPT, ATP luminescence, 48 h | Potency, µM (top dose mostly 46.2 µM), for inactives: at the highest dose activity change, negative = growth inhibition, actives largely listed as inhibitors | actives 15% (n = 420,000) | AID 686978, 2013; note: potency is the fitted concentration of half-maximal effect; nearly all actives have a fitted effect of over 55% in size
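Seeded 400 DT40-hTDP1 cells/well (vehicle DMSO, no 20 nM CPT); pinned compounds; ≥48 hr at 37 °C; CellTiter-Glo luminescence as viability measure.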
VP16 counter: counter-screen for ROR gamma inhibitors: Gal4-VP16 reporter; Drosophila S2 Gal4-VP16 UAS-luciferase, luminescence, 20 h; Potency, µM (series often up to 53.6 µM), without a hit: at the highest dose activity, negative = inhibition, usual class: inhibitors; actives 3.5% (n = 310,000); AID 2546;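 note: Gal4-VP16 expression switched on by copper sulfate through the metallothionein promoter; potency is the fitted concentration of half-maximal effect; nearly all actives have a fitted effect of over 50% in size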
TDP1 cell CPT: DT40-hTDP1 cell growth loss with CPT; chicken DT40 Tdp1-/-;hTDP1 cells + 20 nM CPT, ATP luminescence, 48 h; Potency, µM (titrated, usually from 46.2 µM), for inactives: at the top dose activity change, negative = growth inhibition, most hits filed as inhibitors; actives 12% (n = 420,000); note: potency is the fitted concentration of half-maximal effect; nearly all actives have a fitted effect of over 55% in size
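Chicken DT40 Tdp1-/- cells stably complemented with human TDP1 were seeded at 400 cells/well in medium containing 20 nM camptothecin, exposed to pin-transferred compounds, and grown at 37 °C for at least 48 hr. Viability was read as ATP luminescence.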
ELG1 DNA repair: blocks ELG1-dependent DNA repair in HEK293T cells. HEK293T ELG1-luciferase reporter, luminescence, 16 h; DNA damage induced by 5-fluorouridine. actives 2.3% (n = 330,000). Potency, µM (highest dose often 46.1 µM), for inactives: at the highest dose activity change, negative = inhibition, most hits filed as inhibitors. AID 504467; note: potency is the fitted concentration of half-maximal effect; nearly all actives have a fitted effect of over 55% in size
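Quantitative HTS, concentration-response format. 2,000 cells/well co-treated with 5-fluorouridine and compound, 16 hr in 5% CO2 at 37 °C; ONE-Glo luminescence read after 30 min.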
RORgamma inh: blocks mouse ROR gamma transcriptional activity; actives 5.4% (n = 310,000); P51450; Potency, µM (highest dose often 53.6 µM), for the others: at the highest dose activity change, negative = inhibition, usual class: inhibitors; Drosophila S2 Gal4-RORgamma UAS-luciferase reporter, 20 h; note: potency is the fitted concentration of half-maximal effect; nearly all actives have a fitted effect of over 60% in size
Target sequence (P51450 whole entry, looked up, the tested form may be a part): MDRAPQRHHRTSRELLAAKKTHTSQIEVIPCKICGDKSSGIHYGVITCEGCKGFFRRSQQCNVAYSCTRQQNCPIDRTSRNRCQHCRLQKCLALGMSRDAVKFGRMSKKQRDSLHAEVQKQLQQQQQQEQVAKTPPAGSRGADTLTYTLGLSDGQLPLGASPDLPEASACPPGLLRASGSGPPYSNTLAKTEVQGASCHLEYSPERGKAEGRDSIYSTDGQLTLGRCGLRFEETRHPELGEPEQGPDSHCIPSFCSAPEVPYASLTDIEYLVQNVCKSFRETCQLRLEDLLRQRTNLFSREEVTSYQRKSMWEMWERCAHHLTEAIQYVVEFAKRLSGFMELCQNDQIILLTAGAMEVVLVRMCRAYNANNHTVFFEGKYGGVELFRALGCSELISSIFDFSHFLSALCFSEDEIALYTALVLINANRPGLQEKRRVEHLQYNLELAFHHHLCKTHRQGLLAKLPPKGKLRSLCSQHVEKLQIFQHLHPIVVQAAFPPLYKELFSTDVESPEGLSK
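Using a luciferase readout, inhibitors were identified by reduced reporter activity in Drosophila cells coexpressing a copper-inducible Gal4–ROR gamma fusion and UAS-driven Photinus luciferase, incubated 20 hr after 700 uM copper sulfate.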
* hit, by the source's call; ? = inconclusive; / = not tested or not shown; [ ] = remark or other dose. Unless noted, calls come from the whole dose curve; as a rule, active = well fitted curve in the direction sought with a large enough effect; inconclusive = small, poorly fitted or top-dose-only effect, or another doubt; inactive = no such curve, though single readings can be large; an effect the other way counts as inactive or inconclusive. % is set by controls: 0 for no effect and ±100 for the full control effect.

SMILES	IL-1B inflam inh	DT40 TDP1 no CPT	VP16 counter	TDP1 cell CPT	ELG1 DNA repair	RORgamma inh
COc1ccc2[nH]cc(CCNc3ccnc(-c4ccc5c(c4)OCO5)n3)c2c1	/	?	2.3%	?	/	37.9%
COc1ccc(CNC(=O)c2cccn2-c2nnc(N3CCCC3)s2)c(OC)c1	/	16.4µM*	/	?	/	/
Cn1cnc2c(=O)oc3ccc(S(=O)(=O)N4CCN(c5ccccc5F)CC4)cc3c21	/	-23.4%	/	-9.4%	/	/
Cc1cc2c(cc1S(=O)(=O)Nc1ccc(C(C)C)cc1)OCCN2C	/	16.4µM*	/	?	/	/
Nc1ccn([C@@H]2O[C@H](C(=O)N(CCC3=CCCCC3)CC3CC3)[C@@H](O)[C@H]2O)c(=O)n1	-10.7	-22.0%	/	?	/	/
O=C(OCC12CC3CC(CC(C3)C1)C2)c1ccc(NCc2cc(O)ccc2O)cc1	-51.8*	0.731µM*	/	1.46µM*	/	/
O=C(O)CSc1ncnc2sc(-c3ccccc3)cc12	-4.0	-4.4%	-17.7%	-1.9%	0.9%	7.7%
CCc1nnc(NC(=O)CSc2nc3[nH]ncc3c(=O)[nH]2)s1	12.8	-0.7%	-4.7%	7.5%	1.1%	-15.7%
COC(c1ccc2c(c1)CN(C(=O)Cn1nc(C)c3ccccc3c1=O)CCO2)C1CCCCC1 (stereo unspecified)	/	-17.4%	/	-2.1%[9.04 µM]	/	/
COc1ccc(OC)c(Nc2nc(N)nc(-c3cc4ccccc4o3)n2)c1	-5.9	18.4µM*	?	?	?	-6.1%
CCc1ncc(C(O)c2ccc(Cl)cc2)n1Cc1ccccc1 (stereo unspecified)	17.1	11.6µM*	/	18.4µM*	/	/
Cc1nnc(N2CCCC(C(=O)Nc3ccccc3C(F)(F)F)C2)c2nn(-c3ccccc3)c(C)c12 (stereo unspecified)	/	18.4µM*	/	18.4µM*	/	/
COC(=O)N1CCC2(CC1)CN(C(c1ccccc1)c1ccccc1)C2	/	?	8.0%	-6.1%	/	-7.6%
CCOC(=O)C1CCN(C(=O)c2ccc3c(c2)N=C(CC)c2cc(C)ccc2S3)CC1	/	?	/	14.6µM*	/	/
N#Cc1ccccc1NC(=O)CSc1nc(-c2ccccc2)cc(C(F)(F)F)c1C#N	/	-13.9%	/	-19.4%	/	/
O=C1NC[C@H](CCCCN2C[C@H](Cc3ccccc3)N(CCc3ccc(O)cc3)C(=O)C2=O)N(CCc2ccccc2)C1=O	-7.1	-16.0%	/	9.1%	/	/
COc1ccc2nc(NC(=O)c3ccccc3[N+](=O)[O-])sc2c1	-6.7	3.1%	-18.4%	-3.0%	22.1%	0.1%
COc1ccc(CCN2CCCC(CN(C)Cc3cccc(OC)c3)C2)cc1 (stereo unspecified)	-14.7	?	2.0%	?	-28.7%	0.4%
c1ccc2cc(CCO[C@H]3CCCCO3)ncc2c1	10.4	-14.3%	/	-20.9%	?	/
COc1cc(CN2C[C@@H](CO)O[C@@H](n3cnc4c(N5CCOCC5)ncnc43)C2)cc(OC)c1OC	-20.7	-12.4%	/	-1.3%	/	/
COc1ccc(C2CC(C(F)(F)F)n3nc(C(=O)NCc4cn(C)nc4C)c(Cl)c3N2)cc1 (stereo unspecified)	-20.3	10.3µM*	-11.4%	13µM*	23.1µM*	34.5%
COc1ccc(N(CC2CO2)S(=O)(=O)c2ccccc2)cc1 (stereo unspecified)	-68.8*	?	-14.3%	?	16.2%	0.1%
S=c1nccc(-c2ccc3c(c2)CCO3)[nH]1	24.0	?	6.31µM*	10.3µM*	?	3.16µM*
COc1ccc(N2CCN(C(=O)c3ccc(N(C)S(=O)(=O)c4ccc(C)cc4)cc3)CC2)cc1	0.0	16.4µM*	?	16.4µM*	?	-31.7%
O=C(O)c1ccc(N=Cc2c(O)ccc3ccccc23)cc1	8.5	-21.4%	?	0.1%	1.4%	12.2%[1.91 µM]
SMILES	IL-1B inflam inh	DT40 TDP1 no CPT	VP16 counter	TDP1 cell CPT	ELG1 DNA repair	RORgamma inh
CNc1nc(-c2ccoc2)nc2ccccc12	/	-0.4%	-8.1%	1.3%	/	?
COc1ccc2[nH]c(=O)c(CN(C(=O)c3cccc(Cl)c3)c3ccccc3OC)cc2c1	/	?	/	23.1µM*	/	/
O=C(Nc1ccc([N+](=O)[O-])cc1)c1cc2ccccc2nc1Cl	-10.0	?	0.4%	?	18.3µM*	-0.7%
O=C(CSc1nc2ncccc2[nH]1)NCCc1ccccc1	-9.6	5.6%	0.4%	1.5%	-0.5%	20.9%
O=C(CSCc1nc2ccccc2[nH]1)N1CCN(c2cccc(Cl)c2)CC1	?	?	?	23.1µM*	?	11.2µM*
Cc1ccc(O)c(-c2[nH]ncc2C(=O)c2ccc(Cl)cc2)c1	-85.6*	-20.7%	4.0%	-24.1%	-2.8%	-14.6%
Cc1ccc(CNC(=O)c2cccn2-c2nnc(N3CCCCC3)s2)cc1	/	23.1µM*	/	20.6µM*	/	/
COc1ccc(C(=O)NN=C(Cc2ccccc2)Cc2ccccc2)cc1OC	6.1	?	?	?	-21.2%	11.2µM*
O=C(NCCNC(=O)c1cccnc1)c1cccnc1	24.6	-5.3%	/	9.0%	/	/
COc1cc(C(F)(F)F)c(C(=O)N(C)Cc2cccc(Cl)c2)cn1	11.4	?	6.7%	-22.3%	?	-1.3%
COCCNC(=S)N(CCc1c(C)[nH]c2ccc(C)cc12)Cc1cc(OC)c(OC)c(OC)c1	-7.2	?	3.1%	18.4µM*	?	-4.7%
CC(CO)NS(=O)(=O)c1cc(Cl)ccc1F (stereo unspecified)	22.6	-14.5%	/	13.8%	/	/
CN(Cc1ccccc1O)CC1CCCN(CCc2ccc(Cl)cc2)C1 (stereo unspecified)	-14.2	?	2.6%	?	-11.2%	-28.0%
Nc1cc(Cl)nc(N/N=C/c2c(O)ccc3ccccc23)n1	71.0	16.4µM*	11.2µM*	?	?	0.631µM*
Cc1ccccc1CNC(=O)C(=O)NCC(c1ccc2c(c1)OCO2)N1CCOCC1 (stereo unspecified)	/	-12.8%	/	1.8%	/	/
CCc1ccc(OCC(=O)N(Cc2ccco2)Cc2ccccc2Cl)cc1	/	13µM*	/	?	/	/
C/C=C(\C)C(=O)C[Si](C)(C)c1ccccc1	/	/	-1.8%	/	/	0.7%

Screening data from PubChem.
